Results: PubChem BioAssay (Tox21)
Inconclusive results are not listed. Active and inactive are the calls of the source. Unless noted, the call rests on the fitted dose curve; in most records, active means well fitted curve in the direction sought with a large enough effect in the repeat runs; inconclusive means weak or mixed curves; inactive means no such curve, though single readings can be large; an effect the other way counts as inactive or inconclusive.

Columns and labels:
[1] = molecular target: Aryl hydrocarbon receptor (Homo sapiens) (UniProt P35869); assay: qHTS assay to identify small molecule that activate the aryl hydrocarbon receptor (AhR) signaling pathway (AID 743085); details: HepG2 AhR-luc (HG2L7.5c1), luciferase, 24 h; series mostly up to 70.3 µM;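 further: HG2L7.5c1 human HepG2 liver cells with stably integrated DRE-driven firefly reporter; nearly all actives have a fitted effect of over 15% in size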
Chain of Aryl hydrocarbon receptor (Homo sapiens) (P35869 whole entry, looked up): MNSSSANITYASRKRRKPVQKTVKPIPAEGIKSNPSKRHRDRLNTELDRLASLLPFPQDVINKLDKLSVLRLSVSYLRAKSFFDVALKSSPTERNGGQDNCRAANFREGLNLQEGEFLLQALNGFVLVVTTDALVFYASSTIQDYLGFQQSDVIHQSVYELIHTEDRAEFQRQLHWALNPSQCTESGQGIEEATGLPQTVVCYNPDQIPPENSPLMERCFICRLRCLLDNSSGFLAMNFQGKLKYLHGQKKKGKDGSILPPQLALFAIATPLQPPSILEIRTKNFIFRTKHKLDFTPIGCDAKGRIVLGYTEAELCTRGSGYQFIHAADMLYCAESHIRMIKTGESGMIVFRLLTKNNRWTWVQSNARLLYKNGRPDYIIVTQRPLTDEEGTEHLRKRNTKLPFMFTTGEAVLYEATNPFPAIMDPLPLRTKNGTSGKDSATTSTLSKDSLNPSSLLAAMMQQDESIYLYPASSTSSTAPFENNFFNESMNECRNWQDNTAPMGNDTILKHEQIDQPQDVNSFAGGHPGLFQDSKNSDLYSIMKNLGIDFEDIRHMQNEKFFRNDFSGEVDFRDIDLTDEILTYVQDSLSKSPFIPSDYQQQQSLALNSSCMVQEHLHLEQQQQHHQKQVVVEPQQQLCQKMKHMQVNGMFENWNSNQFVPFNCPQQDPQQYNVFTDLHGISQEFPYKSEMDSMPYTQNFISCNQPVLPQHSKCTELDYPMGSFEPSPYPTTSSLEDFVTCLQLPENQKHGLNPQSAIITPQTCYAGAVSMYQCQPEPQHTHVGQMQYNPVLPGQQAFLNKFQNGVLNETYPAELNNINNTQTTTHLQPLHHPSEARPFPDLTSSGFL
Procedure, shortened: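 AhR agonist activity is inferred from enhanced light output of a DRE-controlled firefly luciferase reporter in HepG2 cells, measured with ONE-Glo following 24 h treatment at 37C.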

[2] = qHTS assay to identify small molecule that activate the aryl hydrocarbon receptor (AhR) signaling pathway - cell viability counter screen (AID 743086); details: HepG2-AhR-luc viability, CellTiter-Fluor, 24 h; series mostly up to 70.3 µM;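 further: HepG2 liver cells carrying the AhR DRE luciferase reporter; nearly all actives have a fitted effect of over 45% in size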
Procedure, shortened: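 HepG2-AhR-luc (HG2L7.5c1) cells, 4000/well, treated 24 h at 37 C with compound; viability measured as CellTiter-Fluor fluorescence after 30 min in the same wells as the luciferase read.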

[3] = molecular target: Peroxisome proliferator-activated receptor gamma (Homo sapiens) (UniProt P37231); assay: qHTS assay to identify small molecule agonists of the peroxisome proliferator-activated receptor gamma (PPARg) signaling pathway (AID 743094; active means well fitted activation curve with a large enough effect in the signal ratio in the repeat runs, not every such curve was filed as active; the % refers to the signal ratio); details: HEK293H PPARg-UAS-bla, beta-lactamase FRET ratio, 17 h; series mostly up to 57 µM
Chain of Peroxisome proliferator-activated receptor gamma (Homo sapiens) (P37231 whole entry, looked up): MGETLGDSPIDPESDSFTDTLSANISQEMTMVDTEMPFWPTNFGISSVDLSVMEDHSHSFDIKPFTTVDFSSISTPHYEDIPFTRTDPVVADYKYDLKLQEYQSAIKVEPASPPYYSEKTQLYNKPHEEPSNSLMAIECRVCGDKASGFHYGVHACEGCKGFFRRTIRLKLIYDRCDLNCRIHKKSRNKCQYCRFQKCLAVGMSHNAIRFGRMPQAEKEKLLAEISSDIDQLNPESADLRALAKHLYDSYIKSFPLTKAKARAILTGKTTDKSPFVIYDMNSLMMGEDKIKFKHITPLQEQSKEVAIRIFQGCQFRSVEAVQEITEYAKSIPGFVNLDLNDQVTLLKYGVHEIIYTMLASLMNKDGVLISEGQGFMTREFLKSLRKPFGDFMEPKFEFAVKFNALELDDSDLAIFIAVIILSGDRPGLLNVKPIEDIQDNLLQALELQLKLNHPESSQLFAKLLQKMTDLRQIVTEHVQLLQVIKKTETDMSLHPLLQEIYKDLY
Procedure, shortened: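 Beta-lactamase FRET fluorescence was the read-out after a 1 h room-temperature substrate step, following 17 h compound treatment at 37C of HEK293H cells expressing a UAS-driven bla reporter responsive to PPARg.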

[4] = molecular target: Peroxisome proliferator-activated receptor gamma (Homo sapiens) (UniProt P37231); assay: qHTS assay to identify small molecule antagonists of the peroxisome proliferator-activated receptor gamma (PPARg) signaling pathway (AID 743191; calls by dose curve; further: nearly all actives have a fitted effect of over 30% in size); details: HEK293H PPARg-UAS-bla, beta-lactamase ratio, antagonist, 17 h; series mostly up to 62.6 µM
Procedure, shortened: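 GeneBLAzer PPARg UAS-bla HEK293H cells, 5 h post-plating, exposed to compounds 17 h at 37C. LiveBLAzer B/G FRET substrate added for 1 h at room temperature; beta-lactamase reporter read by fluorescence intensity.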

[5] = qHTS assay to identify small molecule antagonists of the peroxisome proliferator-activated receptor gamma (PPARg) signaling pathway - cell viability counter screen (AID 743194); details: PPARg-bla HEK293H viability, CellTiter-Glo luminescence, 17 h, co-treated with 50 nM rosiglitazone; series mostly up to 62.6 µM; further: nearly all actives have a fitted effect of over 55% in size
Procedure, shortened: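 Cytotoxicity counter screen in PPARg-bla HEK293H cells, same wells as reporter assay. Compounds plus 50 nM rosiglitazone (final) for 17 h at 37 C, then viability read by CellTiter-Glo luminescence.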

[6] = qHTS assay for small molecule agonists of the antioxidant response element (ARE) signaling pathway - cell viability counter screen (AID 743203; calls by dose curve; further: nearly all actives have a fitted effect of over 55% in size); details: ARE-bla HepG2 viability, CellTiter-Glo luminescence, 16 h; series mostly up to 73.3 µM
Procedure, shortened: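 HepG2 cells carrying ARE-driven beta-lactamase; 2,000 cells/well; 5 hrs plating; compound pinned from DMSO; 16 hrs 37C/5% CO2; CellTiter-Glo added; 30 min RT; luminescence.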

[7] = qHTS assay for small molecule activators of the heat shock response signaling pathway - cell viability counter screen (AID 743209); details: HSE-bla HeLa viability, CellTiter-Glo luminescence, 5 h; series mostly up to 62.6 µM; further: nearly all actives have a fitted effect of over 50% in size
Procedure, shortened: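 Luminescence from CellTiter-Glo, added after the beta-lactamase FRET read, gave the viability signal. Cells were HSE-bla HeLa treated with DMSO-dissolved compounds for 5 h at 37 C following overnight plating.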

[8] = qHTS assay for small molecule activators of the heat shock response signaling pathway (AID 743210; active means well fitted activation curve with a large enough effect in the signal ratio in the repeat runs, with a control signal flat, not every such curve was filed as active; the % refers to the signal ratio); details: HeLa HSE-bla reporter, beta-lactamase ratio, 5 h; series mostly up to 62.6 µM
Procedure, shortened: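 HSE-bla HeLa cells (beta-lactamase reporter under heat shock response elements), plated overnight, then exposed to compounds 5 h at 37 C; LiveBLAzer B/G FRET substrate added, 2.5 h at room temperature, fluorescence intensity read.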

[9] = qHTS assay to identify small molecule agonists of the peroxisome proliferator-activated receptor delta (PPARd) signaling pathway - cell viability counter screen (AID 743211); details: PPARd-bla HEK293H viability, CellTiter-Glo luminescence, 17 h; series mostly up to 62.6 µM; further: nearly all actives have a fitted effect of over 55% in size
Procedure, shortened: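 qHTS cell viability: PPARd-bla HEK293H; 17 h cpd, 37C; CellTiter-Glo, luminescence at 30 min RT.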

[10] = qHTS assay for small molecule agonists of the antioxidant response element (ARE) signaling pathway (AID 743202; active means well fitted activation curve with a large enough effect in the signal ratio in the repeat runs, not every such curve was filed as active; the % refers to the signal ratio); details: HepG2 ARE-bla reporter, beta-lactamase FRET, 16 h; series mostly up to 73.3 µM
Procedure, shortened: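 ARE-bla HepG2 cells (beta-lactamase reporter under the antioxidant response element), plated 5 hours, then exposed to compounds 16 hours at 37 C. LiveBLAzer B/G FRET substrate added for 2 hours at room temperature; fluorescence intensity read.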
On the % scale 0 is the no-effect control and ±100 the full control effect.

CCCCCCCCOCCC#N
inactive: Potency [1] | outcome [2] | outcome [3] | outcome [4] | outcome [5] | outcome [6] | Potency [7] | outcome [8] | outcome [9]

C=C(C)C(=O)OCCOC1CC2CC1C1C=CCC21 (stereo not drawn)
inactive: Potency [1] | outcome [2] | outcome [3] | outcome [4] | outcome [5] | Potency [10] | outcome [6] | outcome [8] | outcome [9]

C/C=C(\C)C(=O)OC/C=C(\C)CCC=C(C)C
inactive: Potency [1] | outcome [2] | outcome [3] | outcome [4] | outcome [5] | outcome [6] | Potency [7] | outcome [9]

CC1=C(O)C(=O)CO1
inactive: Potency [1] | outcome [2] | outcome [3] | outcome [4] | outcome [5] | outcome [6] | Potency [7] | outcome [8] | outcome [9]

CC(=O)Oc1ccc(C(C)=O)cc1
inactive: Potency [1] | outcome [2] | outcome [3] | outcome [4] | outcome [5] | outcome [6] | Potency [7] | outcome [8] | outcome [9]

NCC1CCC(C(=O)Oc2ccc(CCC(=O)O)cc2)CC1 (stereo not drawn)
inactive: Potency [1] | outcome [2] | outcome [3] | outcome [4] | outcome [5] | outcome [6] | Potency [7] | outcome [8] | outcome [9]

CCc1ccc(CC)cc1
inactive: Potency [1] | outcome [2] | outcome [3] | outcome [4] | Potency [10] | outcome [6] | Potency [7] | outcome [8]

CN(C)CCCN(C)C
inactive: activation [1] -0.58% [at 8.47 µM] | viability change, negative = cytotoxic [2] -2.64% [at 8.47 µM] | activation [3] -0.396% [at 7.08 µM] | ratio activity, negative = inhibition [4] 4.44% [at 5.95 µM] | activity change, negative = cytotoxicity [5] -7.23% [at 5.95 µM] | activation [10] -1.85% [at 8.36 µM] | viability change, negative = cytotoxic [6] 5.88% [at 8.36 µM] | activation [8] -0.827% [at 5.95 µM] | activity change, negative = cytotoxicity [9] -3.03% [at 5.95 µM]

CC(O)C(CO)C(C)O (stereo not drawn)
inactive: Potency [1] | outcome [2] | outcome [3] | outcome [4] | Potency [10] | outcome [6] | Potency [7] | outcome [8] | outcome [9]

CCCc1ccc(O)c(OC)c1
inactive: Potency [1] | outcome [2] | outcome [3] | outcome [4] | outcome [5] | Potency [10] | Potency [7] | outcome [8] | outcome [9]

CCC(=O)OCCOc1ccccc1
inactive: Potency [1] | outcome [2] | outcome [3] | outcome [4] | outcome [5] | outcome [6] | Potency [7] | outcome [8] | outcome [9]

CC(=O)SCC(CC(=O)c1ccc(C)cc1)C(=O)O (stereo not drawn)
inactive: Potency [1] | outcome [2] | outcome [3] | outcome [4] | outcome [5] | Potency [10] | outcome [6] | outcome [8] | outcome [9]

COC(=O)/C=C(\C)CCC=C(C)C
inactive: Potency [1] | outcome [2] | outcome [3] | outcome [4] | outcome [5] | outcome [6] | Potency [7] | outcome [8] | outcome [9]

O=Cc1ccc(C(=O)O)cc1
inactive: Potency [1] | outcome [2] | outcome [3] | outcome [4] | outcome [6] | Potency [7] | outcome [8] | outcome [9]

Cc1ccc(Br)cc1
inactive: Potency [1] | outcome [2] | outcome [3] | outcome [4] | outcome [5] | outcome [6] | Potency [7] | outcome [8]

C=CCON/C(CCC)=C1\C(=O)CC(C)(C)C(C(=O)OC)=C1O
inactive: Potency [1] | outcome [2] | outcome [3] | outcome [4] | outcome [5] | outcome [6] | Potency [7] | outcome [8]

Nc1cc(S(=O)(=O)O)ccc1O
inactive: Potency [1] | outcome [2] | outcome [3] | outcome [4] | outcome [5] | outcome [6] | Potency [7] | outcome [8]

CC[C@@]1(c2ccccc2)NC(=O)N(C)C1=O
inactive: Potency [1] | outcome [2] | outcome [3] | outcome [4] | outcome [5] | outcome [6] | Potency [7] | outcome [8] | outcome [9]

CC(CC(=O)Cl)CC(C)(C)C (stereo not drawn)
inactive: Potency [1] | outcome [2] | outcome [3] | outcome [4] | outcome [5] | outcome [6] | Potency [7] | outcome [9]

C=CC(=O)OCCOCCOCC
inactive: Potency [1] | outcome [2] | outcome [3] | outcome [4] | outcome [5] | outcome [6]

C=CC(=O)CC
inactive: Potency [1] | outcome [2] | outcome [3] | outcome [4] | outcome [5] | outcome [6] | Potency [7] | outcome [8] | outcome [9]

COC(=O)N/N=C/c1c[n+]([O-])c2ccccc2[n+]1[O-]
inactive: Potency [1] | outcome [2] | outcome [3] | outcome [4] | outcome [5] | outcome [6] | outcome [8] | outcome [9]

CCCCOCCCC
inactive: Potency [1] | outcome [2] | outcome [3] | outcome [5] | Potency [10] | outcome [6] | outcome [8] | outcome [9]

O=C[C@@H](O)[C@H](O)[C@H](O)CO
inactive: Potency [1] | outcome [2] | outcome [3] | outcome [5] | Potency [10] | outcome [6] | Potency [7] | outcome [8]

C=COCCCCO
inactive: Potency [1] | outcome [2] | outcome [3] | outcome [5] | outcome [6] | Potency [7] | outcome [8] | outcome [9]

COc1cc(NS(=O)(=O)c2ccc(N)cc2)ncn1
inactive: Potency [1] | outcome [2] | outcome [3] | outcome [5] | Potency [10] | outcome [6] | Potency [7] | outcome [8] | outcome [9]

c1coc(Cn2cccc2)c1
inactive: Potency [1] | outcome [2] | outcome [3] | outcome [5] | outcome [6] | Potency [7]

COC(C)(C)CC(C)=O
inactive: Potency [1] | outcome [2] | outcome [3] | outcome [5] | Potency [10] | outcome [6] | Potency [7] | outcome [8] | outcome [9]

C=C(C)C(=O)OCCCC
inactive: Potency [1] | outcome [2] | outcome [4] | outcome [5] | Potency [10] | outcome [6] | Potency [7] | outcome [8]
